Consider five compounds from PubChem BioAssay.

For assay [1], the system named is Human papillomavirus type 1a protein E7 (residues 44-93). As to the kind of experiment: small molecules binding HPV E7 44-93 – biochemical, small-molecule microarray, residues 44-93, 635 nm fluorescence, primary screen (AID 1108).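 Further: E7 fragment applied at 1 µg/mL in TBST for 1 h at 4 C; score combines spot fluorescence with its signal to noise ratio.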 The conditions noted are these: fluorescence 635 nm, higher = more signal.
Assay [2] in a line: hepatitis C replication reporter changes, two-sided – Huh7 cells, luciferase reporter, HCV replication inhibitor project, primary screen (AID 1109).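 Further: huh7 hepatoma cells harbouring a luciferase neomycin HCV replicon reporter; luciferase luminescence as measure of HCV replicon replication; test concentration not given here.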 The settings on record: Huh7 HCV replicon luciferase reporter, 48 h; higher = more signal. In general terms: Reporter assays use an easily measured gene product as a stand-in for the process of interest.
The target of assay [3] is Left-right determination factor 2 (Homo sapiens) (UniProt O00292). In words: small molecules binding LEFTY2 protein – biochemical, small-molecule microarray, 635 nm fluorescence scan, primary screen (AID 1110). The conditions noted are these: higher = more signal.
Assay [4] has as its target Calmodulin-1 (Homo sapiens) (UniProt P0DP23). In words: small molecules binding calmodulin-1 with EGTA – biochemical, small-molecule microarray, Cy5-labelled CALM1, profiling panel (AID 1111).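 Further: labelled calmodulin applied in Tris saline Tween buffer holding calcium plus EGTA and DTT.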 The settings on record: Cy5-CALM1 binding fluorescence, higher = more signal.
Assay [5] shares this target. In words: small molecules binding Ca-loaded calmodulin-1 – biochemical, small-molecule microarray, Cy5-labelled CALM1, plus calcium, artefact control for SMM control-protein annotation, profiling panel (AID 1112).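 Further: score merges spot fluorescence with signal to noise from triplicate slides.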 The settings on record: Cy5-CALM1 binding fluorescence, higher = more signal.
Assay [6] in a line: probe aWnt5a binding to arrayed compounds – biochemical, biotinylated probe, 635/667 nm fluorescence, primary screen (AID 1113).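 Further: score merges 667 nm fluorescence intensity with signal-to-noise per printed feature.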 The conditions noted are these: small-molecule microarray, higher = more signal.
Assay [7] can be described thus: probe aShh binding to arrayed compounds – biochemical, biotinylated probe, 635/667 nm fluorescence, primary screen (AID 1114).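 Further: probe is biotin-labelled aShh protein from a stem cell growth factor screen; measures binding of labelled protein to compounds printed on the slide; score merges feature fluorescence at 667 nm with signal-to-noise.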 The settings on record: small-molecule microarray, higher = more signal.
Assay [8] is described as follows: probe aNog binding to arrayed compounds – biochemical, biotinylated probe, 635/667 nm fluorescence, primary screen (AID 1115).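 Further: probe is biotinylated aNog protein used at 0.15 µg/mL for 1 h at 4 C; z-score combines 667 nm fluorescence of each spot with its signal to noise.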 The settings on record: small-molecule microarray, higher = more signal.
Assay [9] addresses Torsin-1A-interacting protein 1 (Homo sapiens) (UniProt Q5JTV8). In words: compound microarray binding of lysate hLAP1 – cell lysate, small-molecule microarray, COS7 lysate, 635/667 nm fluorescence, primary screen (AID 1116). The settings on record: 635 nm fluorescence, higher = more signal.
For assay [10], the target named is Alpha-bungarotoxin (Bungarus multicinctus) (UniProt P60615). As to the kind of experiment: compounds binding labelled alpha-BTX control protein – biochemical, small-molecule microarray, Alexa647 label, 635/667 nm fluorescence, artefact control for SMM control protein annotation, profiling panel (AID 1117). The settings on record: alpha-BTX-A647 binding fluorescence, higher = more signal.

The next assay deals with Albumin (Bos taurus) (UniProt P02769). In words: compounds binding labelled BSA control protein – biochemical, small-molecule microarray, Alexa647 label, 635/667 nm fluorescence, artefact control for SMM control protein annotation, profiling panel (AID 1118).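 Further: score merges 667 nm emission intensity and signal-to-noise per printed compound spot.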 The settings on record: BSA-A647 binding, fluorescence 635 nm, higher = more signal.
The nature of assay [11]: probe aXIP binding to arrayed compounds – biochemical, NeuroSMM set, 635/667 nm fluorescence, primary screen (AID 1119).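 Further: probe is the protein aXip251-270 applied at 1 µg/mL to compound-printed slides; binding of probe to printed compounds measured as 667 nm fluorescence plus signal to noise.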 The settings on record: small-molecule microarray, higher = more signal, called active from +8 up or from −8 down.
Assay [12] can be described thus: probe aNOTCH3 binding on compound microarray – biochemical, small-molecule microarray, 635/667 nm fluorescence, primary screen (AID 1120).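 Further: probe is a biotin-tagged antibody raised against NOTCH3 rather than NOTCH3 protein; score merges spot fluorescence near 667 nm with spot signal to noise.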 The conditions noted are these: higher = more signal.
The nature of assay [13]: probe aNOTCH2 binding on compound microarray – biochemical, small-molecule microarray, 635/667 nm fluorescence, primary screen (AID 1121).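 Further: score merges feature fluorescence read at 667 nm with its signal to noise.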 The settings on record: higher = more signal.
Assay [14] has as its target Carbonic anhydrase 2 (Homo sapiens) (UniProt P00918). As to the kind of experiment: compounds binding carbonic anhydrase 2 – biochemical, small-molecule microarray, Alexa647-labelled CAII, profiling panel (AID 1122). The settings on record: CAII-A647 binding fluorescence, higher = more signal.
Assay [15] in a line: COS7 lysate on small-molecule microarray, probe aHis, 635 nm (AID 1123).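 Further: z-score combines 667nm fluorescence intensity with signal-to-noise per printed compound spot.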 The settings on record: COS7 cell lysate, fluorescence, higher = more signal.
Assay [16] is described as follows: probe aLAP1 signal on lysate-treated microarray – cell lysate, small-molecule microarray, COS7 lysate, primary screen (AID 1124).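 Further: lysate comes from COS7 cells expressing LAP1 and is applied at 0.3 µg/mL; score merges spot fluorescence near 667 nm with signal-to-noise over triplicate slides.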 The settings on record: probe aLAP1, fluorescence, higher = more signal.
A further assay has as its system Sam68 (KHDRBS1). As to the kind of experiment: compounds binding KHDRBS1 protein – biochemical, small-molecule microarray, 635 nm fluorescence, primary screen (AID 1125).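 Further: score merges 667 nm channel intensity with signal to noise over triplicate slides.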 The conditions noted are these: higher = more signal.
Assay [17] concerns Chordin-like protein 2 (CHRDL2). In words: compounds binding chordin-like 2 – biochemical, small-molecule microarray, 635 nm fluorescence, primary screen (AID 1126).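 Further: printed compound slides probed with Chrdl2 protein at 4 µg/mL for 1 h at 4 C; score merges 667 nm emission intensity with signal to noise over three replicate slides.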 The settings on record: fluorescence 635 nm, higher = more signal.
The target in assay [18] is Concanavalin-A (Canavalia ensiformis) (UniProt P02866). As to the kind of experiment: compounds binding concanavalin A lectin – biochemical, small-molecule microarray, Alexa647 label, 635 nm, artefact control for SMM control protein annotation, primary screen (AID 1127).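 Further: z combines 667 nm emission intensity with signal-to-noise across three replicate slides.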 The conditions noted are these: ConA-A647 binding fluorescence, higher = more signal.

The structures appear in SMILES notation. Active and inactive are the calls of the source.

Left-right determination factor 2 (Homo sapiens), sequence (O00292 whole entry, looked up): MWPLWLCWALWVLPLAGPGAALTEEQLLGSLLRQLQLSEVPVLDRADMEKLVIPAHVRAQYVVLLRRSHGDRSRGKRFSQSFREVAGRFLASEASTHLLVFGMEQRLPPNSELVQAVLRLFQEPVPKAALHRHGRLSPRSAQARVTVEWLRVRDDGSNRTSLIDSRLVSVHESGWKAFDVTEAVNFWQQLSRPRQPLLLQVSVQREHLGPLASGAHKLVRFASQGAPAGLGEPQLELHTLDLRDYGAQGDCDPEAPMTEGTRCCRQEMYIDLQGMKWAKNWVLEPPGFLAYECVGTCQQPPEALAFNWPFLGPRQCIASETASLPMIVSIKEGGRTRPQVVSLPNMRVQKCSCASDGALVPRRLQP
Alpha-bungarotoxin (Bungarus multicinctus), sequence (P60615 whole entry, looked up): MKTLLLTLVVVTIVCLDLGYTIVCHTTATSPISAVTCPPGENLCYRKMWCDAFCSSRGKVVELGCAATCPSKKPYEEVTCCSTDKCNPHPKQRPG
Torsin-1A-interacting protein 1 (Homo sapiens), sequence (Q5JTV8 whole entry, looked up): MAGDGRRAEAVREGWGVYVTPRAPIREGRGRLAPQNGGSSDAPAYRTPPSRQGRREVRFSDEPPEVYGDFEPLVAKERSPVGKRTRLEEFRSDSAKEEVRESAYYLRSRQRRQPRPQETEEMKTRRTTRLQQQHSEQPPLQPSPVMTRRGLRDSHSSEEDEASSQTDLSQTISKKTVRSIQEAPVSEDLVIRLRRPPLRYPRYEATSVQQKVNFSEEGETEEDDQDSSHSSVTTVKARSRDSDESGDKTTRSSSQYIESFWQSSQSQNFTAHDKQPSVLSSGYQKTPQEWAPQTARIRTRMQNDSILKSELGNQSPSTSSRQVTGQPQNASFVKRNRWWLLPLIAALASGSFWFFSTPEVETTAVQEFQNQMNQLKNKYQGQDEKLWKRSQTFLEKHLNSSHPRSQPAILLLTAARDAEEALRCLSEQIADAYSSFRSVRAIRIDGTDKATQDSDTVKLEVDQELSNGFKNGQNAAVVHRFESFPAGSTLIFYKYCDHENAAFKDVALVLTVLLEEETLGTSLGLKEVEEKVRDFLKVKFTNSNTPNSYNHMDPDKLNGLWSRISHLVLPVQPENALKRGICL
Albumin (Bos taurus), sequence (P02769 whole entry, looked up): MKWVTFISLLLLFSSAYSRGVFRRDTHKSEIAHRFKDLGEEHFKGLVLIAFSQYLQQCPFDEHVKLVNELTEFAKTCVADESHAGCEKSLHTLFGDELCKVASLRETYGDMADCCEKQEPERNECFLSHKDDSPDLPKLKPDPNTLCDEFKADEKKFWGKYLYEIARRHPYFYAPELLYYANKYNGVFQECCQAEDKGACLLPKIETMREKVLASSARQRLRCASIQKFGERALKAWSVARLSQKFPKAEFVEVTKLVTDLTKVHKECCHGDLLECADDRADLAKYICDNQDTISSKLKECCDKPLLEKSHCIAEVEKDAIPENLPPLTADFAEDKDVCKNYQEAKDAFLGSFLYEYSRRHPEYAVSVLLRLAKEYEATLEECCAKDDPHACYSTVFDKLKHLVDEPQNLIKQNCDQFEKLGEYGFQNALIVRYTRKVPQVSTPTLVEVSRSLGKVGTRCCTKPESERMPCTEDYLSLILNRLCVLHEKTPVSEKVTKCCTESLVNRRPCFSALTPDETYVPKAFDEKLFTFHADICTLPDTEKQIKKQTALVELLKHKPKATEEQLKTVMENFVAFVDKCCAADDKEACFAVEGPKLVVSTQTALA
Concanavalin-A (Canavalia ensiformis), sequence (P02866 whole entry, looked up): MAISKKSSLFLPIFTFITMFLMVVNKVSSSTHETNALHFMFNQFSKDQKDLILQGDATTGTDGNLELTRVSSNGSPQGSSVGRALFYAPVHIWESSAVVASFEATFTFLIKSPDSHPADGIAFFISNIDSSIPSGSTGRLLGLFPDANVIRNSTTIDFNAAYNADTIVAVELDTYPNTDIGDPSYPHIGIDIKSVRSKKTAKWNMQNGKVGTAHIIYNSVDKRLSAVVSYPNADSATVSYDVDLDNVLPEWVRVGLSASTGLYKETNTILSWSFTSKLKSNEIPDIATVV

On to `O=C(NCc1ccccc1)[C@@]1(Cc2ccccc2)COC(c2ccc(OCCCO)cc2)=N1`, for which the composite z-score in assay [1] is 1.4; in [3], -0.702; in assay [4] it was 0.588; in [5], 0.687; in assay [6], -0.128; in assay [7] it was -0.0337. The composite z-score in [8] is 0.597; in [9], 1.57; in assay [10], 1.71; with Albumin (Bos taurus) it was 0.48; in [12], 0.0539; in assay [13], -0.0063. The composite z-score is 0.504 in assay [14]; 1.71 in [15]; 0.144 in assay [16]; 0.682 in the assay with Sam68 (KHDRBS1); -0.594 in assay [17]; 0.865 in assay [18]. For the same compound, the z-score in assay [2] is -3.29. Also, the composite Z-score in assay [11] is -0.179 (inactive).

With `COc1ccc(C(O)C2C=CC3C(=O)N(C)C(=O)C3N2N2CCCCC2)cc1OCc1ccccc1` (stereo not given), the composite z-score in assay [1] amounted to 1.34; in [3], 0.0446; in assay [4] it was 0.747; in [5], 0.738; in assay [6], 0.0391; in assay [7], 0.462. Further, the composite z-score was 1.63 in assay [8]; 0.68 in assay [9]; 1.87 in assay [10]; 0.728 with Albumin (Bos taurus); 0.13 in assay [12]; -0.0546 in assay [13]. Also, the composite z-score in assay [14] was 0.38; in [15], 1.71; in assay [16], 0.445; in the assay on Sam68 (KHDRBS1) it was 1.29; in [17], -0.651; in assay [18] it was 1.12. Also, in assay [2], the z-score is 0.421. Besides, in assay [11], the composite Z-score is 0.248 (inactive).

For the compound `O=C(N1CCCCC1)[C@@]1(CCS(=O)(=O)c2ccccc2)N=C(c2ccc(OCCCO)cc2)O[C@H]1c1ccccc1`, the composite z-score is 1.48 in assay [1]; -0.197 in assay [3]; -0.215 in assay [4]; -0.688 in assay [5]; 0.212 in assay [6]; 0.427 in [7]. For the same compound, the composite z-score in [8] was -0.133; in assay [9] it was 1.77; in assay [10] it was -0.0166; with Albumin (Bos taurus), -0.0092; in assay [12], 0.0876; in [13] it was -0.0872. The composite z-score is 0.663 in assay [14]; 3.28 in assay [15]; 0.343 in assay [16]; 1.29 in the assay on Sam68 (KHDRBS1); -0.58 in [17]; 0.639 in assay [18]. Also, in assay [2], the z-score is -3.07. Also, the composite Z-score in assay [11] was -0.595 (inactive).

`C[C@@H]1CC[C@H]2C(=O)N3[C@@H](CC[C@@H](C)[C@@H]3c3cccc(N4CCOCC4)c3)C(=O)N2[C@H]1c1cccc(N2CCOCC2)c1`: the composite z-score in assay [1] is 0.384; in assay [3] it was 0.676; in assay [4], -0.413; in [5], -0.403; in assay [6], -0.0478; in assay [7] it was 0.51. The composite z-score in assay [8] is -0.459; in assay [9], 0.653; in [10] it was 1.03; with Albumin (Bos taurus) it was 0.0915; in [12], -0.344; in assay [13], -0.217. For the same compound, the composite z-score in assay [14] stood at 0.477; in assay [15] it was 0.8; in [16] it was 0.581; with Sam68 (KHDRBS1), 0.594; in [17] it was 0.902; in assay [18] it was 1.04. Also, in [2], the z-score stood at 0.27. In addition, the composite Z-score in assay [11] was -0.354 (inactive).

Turning to `C[C@@H]1CC[C@H]2C(=O)N3CCC[C@H]3C(=O)N2[C@H]1c1ccc(Br)cc1`, the composite z-score was 0.175 in assay [1]; 0.267 in assay [3]; -0.243 in assay [4]; -0.558 in [5]; -0.212 in assay [6]; -0.0769 in [7]. For the same compound, the composite z-score in [8] was -0.307; in assay [9], 0.324; in assay [10], -0.179; with Albumin (Bos taurus) it was -0.295; in [12], -0.261; in assay [13], -0.174. In addition, the composite z-score is -0.213 in [14]; 0.233 in [15]; 0.123 in assay [16]; -0.0235 in the assay with Sam68 (KHDRBS1); 0.536 in assay [17]; -0.377 in assay [18]. In addition, the z-score in [2] stood at 0.673. Further, in assay [11], the composite Z-score is 0.734 (inactive).
